# Experimental data reported in PubChem BioAssay AID488969 (Vanderbilt High Throughput Screening Facility, 2010).
# The full ranking holds about 110,000 compounds; the median of “z-score” is about -0.1, and the highest 2% start at about 2. What follows is part of a selection rich in the highest values, with near analogues and random picks from the rest. Activity calls are given as the source filed them.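 The calls were made as follows: active = z-score in the third read window above 3 or below -3; inactive = the rest.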
# Target: Metabotropic glutamate receptor 8 (Rattus norvegicus) (UniProt P70579)
# Test: rat mGluR8 modulators via GIRK flux, primary screen, cell-based, thallium flux, HTS (AID 488969)
# Conditions: HEK293 rat mGluR8, GIRK (G protein-gated inwardly rectifying potassium channel) thallium flux, FluoZin2; at 10 µM; stronger effect = higher value; submaximal glutamate (EC20) added with thallium
# Sequence of Metabotropic glutamate receptor 8 (Rattus norvegicus) (P70579 whole entry, looked up): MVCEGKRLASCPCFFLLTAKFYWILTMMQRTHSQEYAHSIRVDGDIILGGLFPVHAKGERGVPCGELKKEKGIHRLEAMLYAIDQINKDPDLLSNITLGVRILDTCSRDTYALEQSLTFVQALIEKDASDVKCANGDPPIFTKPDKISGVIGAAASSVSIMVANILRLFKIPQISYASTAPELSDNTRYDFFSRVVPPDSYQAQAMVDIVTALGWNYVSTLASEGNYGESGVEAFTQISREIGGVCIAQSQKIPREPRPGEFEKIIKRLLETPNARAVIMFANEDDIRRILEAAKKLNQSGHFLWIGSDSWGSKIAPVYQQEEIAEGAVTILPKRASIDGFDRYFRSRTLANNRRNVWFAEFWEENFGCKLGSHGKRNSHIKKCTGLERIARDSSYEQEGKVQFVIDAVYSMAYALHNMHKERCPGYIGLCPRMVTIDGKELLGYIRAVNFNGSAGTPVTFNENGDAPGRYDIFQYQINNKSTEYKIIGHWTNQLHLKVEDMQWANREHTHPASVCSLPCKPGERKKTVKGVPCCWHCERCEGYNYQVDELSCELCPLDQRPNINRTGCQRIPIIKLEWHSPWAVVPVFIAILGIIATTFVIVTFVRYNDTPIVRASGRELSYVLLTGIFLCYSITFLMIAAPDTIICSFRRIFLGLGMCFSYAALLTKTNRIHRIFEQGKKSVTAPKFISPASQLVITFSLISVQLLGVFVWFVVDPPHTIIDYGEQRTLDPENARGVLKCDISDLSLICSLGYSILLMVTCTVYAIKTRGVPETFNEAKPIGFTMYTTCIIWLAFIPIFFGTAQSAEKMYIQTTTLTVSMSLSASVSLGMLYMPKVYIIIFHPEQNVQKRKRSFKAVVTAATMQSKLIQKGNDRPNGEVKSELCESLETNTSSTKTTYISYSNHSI
row,Structure (SMILES),z-score
1,CC(Sc1ncnc2ccccc12)C(=O)Nc1ccc2c(c1)OCCO2 (stereo not drawn),-0.25
2,C/C=C/c1ccc(OCCCNC2CCCC2)c(OC)c1,1.24
3,CSc1ncc(Cl)c(C(=O)NCc2ccc3c(c2)OCO3)n1,0.575
4,CCCC(=O)NC(Nc1cccc(C(F)(F)F)c1)C(Cl)(Cl)Cl (stereo not drawn),-0.917
5,CC(=O)c1c(C)[nH]c(C(=O)COc2ccc(C#N)cc2)c1C,-0.0197
6,Cc1nn2c(NCCCN(C)C)c3c(nc2c1-c1ccccc1)CCC3,3.36 (active)
7,CCCCCNc1nc(NCCCO)c(C#N)c2c1CN(C)CC2,-0.528
8,Cn1c(-c2ccc(C(C)(C)C)cc2)n[nH]c1=S,1.92
9,CCOc1cc(/C=C2/NC(=O)N(CC(=O)Nc3cccc(C)c3)C2=O)ccc1O,-0.784
10,O=C1OC(Cc2ccncc2)C(O)=C1C1=NCCCN1 (stereo not drawn),-0.135
11,COCCSc1ccccc1C(=O)Nc1ccncc1,0.236
12,S=C(Nc1cccc2ccccc12)N1CCN(c2ncccn2)CC1,-0.1
13,O=C(C1CCCN(Cc2cccs2)C1)N1CCCCCC1 (stereo not drawn),3.36 (active)
14,COc1ccc(-n2c(=S)[nH]c3ccccc32)cc1,1.9
15,Cc1sc2ncnc(SCC(=O)c3ccc(Cl)s3)c2c1C,1.06
16,CCOC(=O)c1c(NC(=S)Nc2ccc(OC)cc2)sc2c1CCC2,0.905
17,CC(=O)NC1(c2nnnn2CCOC(=O)Nc2ccc(Cl)cc2)CCCCC1,0.0804
18,CC(C)(C)C1CCC2(CC1)NC(=S)N(c1ccccc1)N2 (stereo not drawn),0.0264
19,CCOC(=O)Nc1cc2c(cc1C(C)=O)OCO2,0.657
20,CCOc1ccc2nc(SC3CC(=O)N(c4ccc(C)cc4)C3=O)sc2c1 (stereo not drawn),0.0229
21,Cn1c(SCC(=O)N2c3ccccc3CCc3ccccc32)nnc1-c1ccc(O)cc1,5.88 (active)
22,O=C(N/N=C/c1ccc([N+](=O)[O-])s1)c1cccc(Br)c1,6.96 (active)
23,COc1cc(NC(=O)c2ccc(COCC(F)(F)F)cc2)cc(OC)c1OC,-0.608

row,Structure (SMILES),z-score
1,S=c1[nH]c2cc(Cl)ccc2s1,14.9 (active)
2,CCOC12CC(C)(C)CC(C)(CC3=C1C(=O)CC(C)(C)C3)C2 (stereo not drawn),2.32
3,COc1nc(-c2ccccc2)cc(-c2ccc(OC)c(OC)c2)n1,-0.612
4,CCc1nc2cc(Cl)c(Cl)cc2[nH]1,2
5,O=C(NC(=S)Nc1ccccn1)c1ccco1,1.2
6,CS(=O)(=O)N1CCN(C/C=C/c2ccccc2)CC1,-0.0638
7,Cn1c(SCC(=O)NNC(=O)Cc2ccccc2)nnc1-c1ccc(Cl)cc1,-0.126
8,COc1ccc(OCCC(=O)OCC(=O)NCc2ccccc2)cc1,-0.332
9,CCn1c2ccccc2c2cc(/C=N/n3cnnc3)ccc21,-1.04
10,CCCn1nc(CC(=O)OCC)c2ccccc2c1=O,0.73
11,CC1Cc2ccccc2N1C(=O)CSc1nnc(CNc2ccccc2)o1 (stereo not drawn),-0.151
12,O=C(N/N=C/C1CCCCC1)c1cc(Cl)ccc1O,0.618
13,CC(=O)N1CCC2(CC1)C(C#N)=C(N)OC1=C2C(=O)CC(C)(C)C1,0.05
14,CCn1c(=N)n(CC(O)COc2cccc(C)c2)c2ccccc21 (stereo not drawn),0.778
15,O=C(Nc1ccc2[nH]c(=S)sc2c1)c1ccccc1,11.9 (active)
16,Cc1cc(C)[n+]2n1C(=O)C(c1ccccc1)=C2[O-],2.57
17,O=C1CC(c2ccc3c(c2)OCO3)C2=C(CCCC2=O)N1 (stereo not drawn),-0.2
18,COC(=O)c1ccc2c(=O)n(Cc3ccco3)c(SCC(=O)Nc3ccc(C)c(Cl)c3)nc2c1,0.24
19,Cc1ccc(-c2cnc(NC(=O)CCC(=O)N(C)Cc3ccccc3)n2C)cc1,-0.765
20,COC(=O)c1ccc(COC(=O)c2ccc(SC)cc2OC)cc1,-0.178
21,CC(C)CCn1c(CN2CCN(Cc3ccccc3)CC2)nc2c1c(=O)n(C)c(=O)n2C,0.709
22,Cc1nnc(SCC(=O)Nc2ccc3c(c2)OCCO3)s1,0.669
23,CCOC(=O)C1=C(O)/C(=C\c2cccc(OC)c2)N=C1C,-0.194

row,Structure (SMILES),z-score
1,CCOC(=O)N1CCN(C(=O)CSCC(=O)Nc2nc(-c3ccc4c(c3)OCO4)cs2)CC1,-0.296
2,CC1Cc2nc(SCC(=O)N3CCN(c4ccccc4)CC3)n(CCc3ccccc3)c(=O)c2S1 (stereo not drawn),-1.13
3,O=C(Nc1ccccc1)/C(=C\c1ccc2c(c1)OCO2)NC(=O)c1ccco1,-0.0407
4,CCCNC(=O)Cc1c(OC)ccc2cc(Br)ccc12,0.421
5,CCOC(=O)C1CCN(C(=O)c2cccc(Cl)c2)CC1,0.0552
6,Cc1nn(C)c(C)c1CN(C)C(=O)c1cc2n(n1)C(C(F)(F)F)CC(c1cccs1)N2 (stereo not drawn),0.0534
7,CC1CCc2c(sc(N)c2C(=O)OC(C)C)C1 (stereo not drawn),0.201
8,O=C1CC(C(F)(F)C(F)(F)C(F)(F)C(F)(F)F)=Nc2ccccc2N1,-0.248
9,CCCN(/C=N/c1sc2c(c1C#N)CCCCC2)CCC,-0.155
10,O=C1c2ccccc2NC(c2ccc(-c3cccc(Cl)c3)o2)N1O (stereo not drawn),2.57
11,c1ccc(-c2nnc(-c3ccccc3)c(-c3c[nH]c4ccccc34)n2)cc1,0.446
12,O=C(COc1ccc(Cl)cc1Cl)Nc1noc2ccccc12,12.9 (active)
13,COc1cc(NC(=O)c2ccc(-c3ccc(Br)cc3)o2)ccc1NC(=O)C(C)C,0.116
14,N#C/C(=C\c1ccc(Cl)cc1Cl)c1n[nH]c(Cn2cncn2)n1,-1.59
15,CCOc1ccc(C(C)=O)cc1N1C(=O)C2C3C=CC(C3)C2C1=O (stereo not drawn),-0.533
16,Nc1cc(N)nc(SCC(=O)Nc2ccccc2)n1,-0.306
17,N#CC1(C#N)C2=C(CCCC2)NC(c2ccccc2)C1(C#N)C#N (stereo not drawn),-0.0942
18,CN(C1CCCCC1)S(=O)(=O)c1ccc2c(c1)c(=O)c(C(=O)N1CCc3ccccc3C1)cn2C,-1.33
19,COc1cc(NC(=O)c2cc3sccc3n2C)cc(OC)c1,-0.0259
20,COc1ccc(N=c2oc3cc(O)ccc3cc2C(=O)NCC2CCCO2)c(OC)c1 (stereo not drawn),-0.403
21,O=C(O)C1C2C=CC(C2)C1C(=O)NCCc1ccccc1 (stereo not drawn),-0.122
22,O=C(CC(=O)c1ccccc1O)c1ccc(F)cc1,7.61 (active)
23,CSC1=N/C(=C\c2ccc(F)cc2)C(=O)S1,-0.817

row,Structure (SMILES),z-score
1,CCC(C)c1ccc(NC(=S)Nc2ccc(OC)c(OC)c2)cc1 (stereo not drawn),5.09 (active)
2,COc1ccc(C(=O)NNC(=O)CN2CCC(n3nnc4cc(F)ccc43)CC2)cc1,-0.223
3,Cc1cc(C(=O)OCC(=O)NC(C)(C)C)c2ccccc2n1,-0.284
4,CSc1nnc(C2CCCN2)n1C (stereo not drawn),0.383
5,CCNC(=O)C1CC(=O)N(CC)C(=Nc2cc(Cl)c(O)c(Cl)c2)S1 (stereo not drawn),0.28
6,CC(C)c1nc(N2CCOCC2)c(C#N)c2c1CCCC2,6.82 (active)
7,CCCSc1nnc(-c2c[nH]c3ccccc23)n1C,0.341
8,CCc1cccc(NC(=O)Cn2cc3c(n2)CCCC3)c1,0.22
9,Cc1cccc(NC(=S)NCC23C=CC(O2)C2C(=O)N(c4ccc(Cl)cc4)C(=O)C23)c1 (stereo not drawn),-0.343
10,Cc1cc(NC(=O)COc2ccccc2)n(-c2ccccc2)n1,-0.119
11,O=C(Nc1cccc(F)c1)C1CCN(C(=O)c2ccccc2Cl)CC1,-0.486
12,CCc1c(C)n([O-])c2c([n+]1=O)CCC2,0.305
13,COc1ccccc1CC(=O)Nc1ccc(-c2noc(COc3ccc(Cl)c(C)c3)n2)cc1,-0.166
14,CC1CCN(c2ccc(NC(=S)NC(=O)c3ccco3)cc2)CC1,4.93 (active)
15,S=C(Nc1ccccc1)Nc1nc2ccccc2n1CCOc1ccc(Cl)cc1,1.72
16,CCn1c(SCc2ccccc2Cl)nc2ccccc21,0.866
17,CCC1CCCCN1C(=O)C1CC(c2cc(Cl)c(OC)cc2OC)=NO1 (stereo not drawn),-0.518
18,C=CCn1c(-c2cccs2)nc2ccccc21,3.14 (active)
19,CC(C)(C)c1ccc(OCCON2C(=O)CCC2=O)c(Cl)c1,3.08 (active)
20,Cc1ccc(/C=C/C2=NN(Cc3ccc(Cl)c(Cl)c3)C(=O)CC2)cc1,-0.176
21,C=CCN(CC=C)C(=S)NC(=O)c1ccc(OC)c(Br)c1,15.4 (active)
22,Cc1ccc(NC(=O)CN2C(=O)N/C(=C/c3ccc(C)s3)C2=O)cc1,0.22
23,CN1/C(=C\C(=S)NC(=O)c2ccc([N+](=O)[O-])cc2)C(C)(C)c2ccccc21,0.213

row,Structure (SMILES),z-score
1,Cc1ccc(N(C(=O)CS(=O)CC(=O)Nc2ccc(F)cc2)C(C(=O)NC2CCCCC2)c2ccco2)cc1 (stereo not drawn),-0.219
2,C=CCn1c(=N)n(CC(=O)OCC)c2ccccc21,0.534
3,CCCCCCCC1CC(CSC(=N)N)OC1=O (stereo not drawn),5.96 (active)
4,COc1ccc(Nc2ccc(S(=O)(=O)N3CCCCCC3)cc2[N+](=O)[O-])cc1,0.571
5,COc1ccc(-c2csc(-c3cc4ccccc4oc3=N)n2)cc1,-0.00953
6,C=C(C)C1CC=C(C)/C(=N\NC(=O)CCc2ccccc2)C1 (stereo not drawn),-0.339
7,CCC(=O)NCc1cc(-c2nn(C)c(=O)c3ccccc23)ccc1C,-0.415
8,CCOC(=O)C1=C(C)Nc2nc3ccccc3n2C1c1ccccc1 (stereo not drawn),0.0404
9,COc1ccc(S(=O)(=O)NCc2csc(-c3cccnc3)n2)cc1,-0.168
10,COC(=O)c1sc(NC(=S)NC(=O)c2cccc(C)c2)nc1C,4.51 (active)
11,Cc1ccc2c(Cl)cc(Cl)c(OCC(=O)NCc3ccco3)c2n1,3.48 (active)
12,CCCNC(=O)Cn1cnc2sc(C(=O)N3CCCC(C(=O)OCC)C3)c(C)c2c1=O (stereo not drawn),-1.05
13,COc1ccc(N2CCN(C(=O)CCCn3c(=S)[nH]c4cc5c(cc4c3=O)OCO5)CC2)cc1,-0.487
14,Cn1c(N2CCC(C(N)=O)CC2)nc2c1c(=O)n(Cc1ccc(Cl)cc1)c(=O)n2C,-0.154
15,COC(=O)c1ccc(-n2c(C)cc(C(=O)CSc3ccc(NC(C)=O)cc3)c2C)cc1,3.5 (active)
16,COc1ccc2nc(NC(=O)CN3CCN(C)CC3)sc2c1,0.194
17,COc1cc2cc(C#N)c(SCC(=O)N3CCOCC3)nc2cc1OC,0.593
18,CC1CC(C)CN(Cc2nc(N)nc(Nc3ccc4ccccc4c3)n2)C1 (stereo not drawn),3.66 (active)
19,CCC(=O)Nc1nc(-c2ccc3c(c2)OCCO3)cs1,-0.0358
20,CNC(=S)N/N=C(\C)c1ccc(-n2ccnc2)cc1,-0.579
21,O=C(Nc1nnc(-c2ccc(Cl)cc2)o1)C1=COCCO1,2.01
